Screening data: PubChem BioAssay, several laboratories
Sampled rows, rich in hits. Any-hit rate of the full collection: about 1.8%.
Phagocyt inh = macrophage phagocytosis inhibition. inhibition, % at 5 µM. actives 0.07% (n = 110,000). AID 1029. J774A.1 macrophage IgG-bead phagocytosis, imaging;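 active means inhibition above the mean of the plate negative controls plus 5 SD, cut at about 13% in these data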;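 further: phagocytic index as fraction of beads internalized from green versus red external bead signal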
sdo1 growth = restores growth of sdo1-depleted yeast | z-score at 10 µM | AID 817 | S. cerevisiae sdo1-depleted JHY4D growth rescue, OD600 30 h; active compounds read high; pdr5 snq2 efflux-pump mutant strain | actives 0.21% (n = 140,000);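 active means z-score above 3 at both the 24 hr and the 30 hr optical density reads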
Measles CPE = protection of cells from measles virus; Measles virus-infected cells, CPE protection, absorbance; protection (pct of control), % at 4 µM; actives 1.5% (n = 140,000); AID 841; in the data active means protection mostly above about 24%, no sharp cut-off; inactive means mostly below about 26%
Each line names hits and unclear results; the compound was inactive in the other large screens.

Cc1ccc(-n2c3c(cc(C(=O)O)c2=O)C(=O)CC(C)(C)C3)cc1	Measles CPE 55.4
COc1cc(-c2nnc(-c3ccncc3)o2)ccc1OCc1ccccc1	Measles CPE 90.7
O=C(N/N=C/c1ccc2c(c1)OCO2)C1COc2ccccc2O1 (configuration not stated)	none
COc1ccccc1-c1nc2ccccc2nc1-c1ccccc1OC	none
COc1cccc(C(=O)NC(Cc2ccccc2)c2ccc3c(c2)OCCCO3)c1 (configuration not stated)	none
O=C(NCc1ccc2c(c1)OCO2)c1cccc(C(=O)NCc2ccc3c(c2)OCO3)c1	none
Nn1c(SC/C=C/c2ccccc2)nnc1-c1cccnc1	Measles CPE 25.7
Cc1cccc(NC(=O)c2ccc(-n3ccnc3)nc2)c1	none
O=C(COC(=O)c1cccs1)Nc1ccc(S(=O)(=O)N2CCOCC2)cc1	none
O=C(c1nc2ncccn2n1)N1CCN(c2ccc(F)cc2)CC1	none
Cc1cc(NC(=O)COc2ccc(N(C)S(=O)(=O)c3ccccc3)cc2)no1	Measles CPE 64.0
CC(NS(=O)(=O)c1ccccc1)C(c1cccs1)N1CCOCC1 (configuration not stated)	none (no result: Phagocyt inh)
COc1ccc(C2C3=C(CCCC3=O)Nc3nc(SCc4ccc(C(=O)O)cc4)nn32)cc1OC (configuration not stated)	Measles CPE 31.4
CCC(c1nnc(SCC(=O)N2CC3(C)CC2CC(C)(C)C3)o1)N(C)C (configuration not stated)	Measles CPE 47.8
COc1ccc(NC(=O)C(c2ccc(C)cc2)N(C)C(=O)c2ccc(=O)[nH]c2)cc1 (configuration not stated)	none (no result: Phagocyt inh)
O=C(CN1CCOCC1)NCC12CC3CC(CC(C3)C1)C2	none
Cc1ccc(N2C(=O)[C@@H]3C(C(=O)CCN4C(=O)c5ccccc5C4=O)=NN[C@@H]3C2=O)cc1	none
O=c1[nH]c(CSc2nnc(-c3cccnc3)n2C2CCCCC2)nc2ccccc12	none
O=C(NNc1ccc([N+](=O)[O-])cc1)C1CC1c1ccccc1 (configuration not stated)	Measles CPE 22.8
COc1ccc(-n2c(C)cc(C(=O)COc3ccc(C)nc3[N+](=O)[O-])c2C)cc1	none
CCc1ccc(Oc2cc(Cl)nc(N)n2)cc1	none
O=C1CC(C2CCCO2)C(=O)N1c1cccc(Cl)c1 (configuration not stated)	none
CCCC(C)NC1=NCCCCC1 (configuration not stated)	none (no result: Phagocyt inh)
COCCCNC(=O)c1ccc(N(C)S(=O)(=O)c2ccc(OC)cc2)cc1	none
COc1cccc(CN2CCC(C(=O)N3CCN(c4ccccc4F)CC3)CC2)c1OC	none
O=C(Cc1ccccc1)Nc1nc2ccccc2s1	Measles CPE 51.9 (no result: Phagocyt inh)
CN(C)c1ccc(NC(=O)CN2CCN(S(=O)(=O)c3cc(Cl)ccc3Cl)CC2)cc1	none
COc1ccc(-c2cnc3nc[nH]c(=O)c3n2)cc1	none (no result: Phagocyt inh)
Cc1ccc2nc(-c3ccc(NS(C)(=O)=O)cc3)cc(-c3ccccc3)c2c1	Measles CPE 41.9 (no result: Phagocyt inh)
COc1cccc(NC(=O)COC(=O)COc2ccccc2[N+](=O)[O-])c1	none
O=C1CC(c2ccc(F)cc2)Sc2nc(C34CC5CC(CC(C5)C3)C4)nn21 (configuration not stated)	none
CCN1CCN(CC(O)COc2ccc3c(c2)CCC3)CC1 (configuration not stated)	none
COc1cc(OC)c2c(OC)cccc2n1	Measles CPE 92
CC(=O)c1ccc(-n2nncc2C)cc1	none
O=C(NCc1ccco1)c1ccc(COCC(F)(F)C(F)F)cc1	Measles CPE 32.7
CC(CNC(=O)C(C)C)NC(=O)C(C)C (configuration not stated)	Measles CPE 27.2
CCCCNC(=O)Nc1nnc(-c2ccc(OCC)cc2)o1	none
CCOC(=O)N1CCC(NC(=O)c2cc(C(=O)NCc3ccc(F)cc3)ccc2CO)CC1	none
CCN(CC)S(=O)(=O)c1ccc(NC(=O)COC(=O)c2ccc(-n3nc(C)cc3C)cc2)cc1	none (no result: Phagocyt inh)
Cc1ccc(-c2nc3sc4c(N)ncnc4c3c3c2CCCC3)cc1	Measles CPE 24.8
CCOC(=O)CSc1nc(C)cc(C)c1C#N	none
O=C(NC(=S)NNS(=O)(=O)c1ccccc1)c1ccccc1[N+](=O)[O-]	none
C=CCn1c(SCC(C)=O)nnc1-c1cc(-c2ccccc2)sc1N	none (no result: Phagocyt inh)
O=C(Cn1cnc2c(cnn2-c2ccccc2)c1=O)Nc1cc(S(=O)(=O)N2CCOCC2)ccc1Cl	none
Cc1cc(C)c(NC(=O)C(C)OC(=O)c2cc(Br)c(Br)s2)c(C)c1 (configuration not stated)	none
CCc1nc(SCC(=O)Nc2sc(C)c(C)c2C(=O)OC)c2ccccc2n1	none
Cc1nn(-c2ccccc2)c(N)c1Sc1ccccc1[N+](=O)[O-]	Measles CPE 46.0
Cc1ccn2cc(CNS(=O)(=O)c3ccc(Cl)s3)nc2c1	Measles CPE 29.4
Cc1ccccc1NC(=O)Cc1nc(CCl)cs1	Measles CPE 41.8
CCOc1ccccc1NC(=S)/C(=C(\[O-])c1ccc2c(c1)OCCO2)[n+]1ccc(CC)cc1	Measles CPE 28
O=C1NC2(CCCCC2)N=C1c1ccc(Br)cc1	Measles CPE 64.5
CCOC(=O)c1sc(NC(=O)CN(CC(C)C)CC(C)C)c(C(=O)OCC)c1C	none
COc1ccc(NC(=O)CN(Cc2ccccc2)S(C)(=O)=O)cc1	none
CN(Cc1ccccc1)c1ncnc2c1cnn2-c1ccccc1	none
O=C(CC(NC(=O)C(F)(F)F)c1ccccc1)Nc1nnc(CCc2ccccc2)s1 (configuration not stated)	none
O=C(CCCSc1nc2ccccc2[nH]1)Nc1nnc(-c2ccccc2)o1	none (no result: Phagocyt inh)
C=CCn1ncc(OC)c(Cl)c1=O	Measles CPE 89 (no result: Phagocyt inh)
O=C(c1ccc(Br)s1)N1CCN(C/C=C/c2ccccc2)CC1	none
COc1cc(OC)c(C(=O)OC(C)C(=O)Nc2cccc(C(F)(F)F)c2)cc1OC (configuration not stated)	none
Cc1cccc(NC(=O)C2NC(=O)CC2c2ccccc2)c1C (configuration not stated)	none
Cc1cccc(-n2c(C)nc3c(cnn3-c3ccc(F)cc3)c2=O)c1	none
CCCCC(=O)NC(=S)NNS(=O)(=O)c1ccccc1	Measles CPE 42.3
COc1cc2c(cc1NC(=S)NC(=O)/C=C/c1ccc(OC)c(OC)c1)oc1ccccc12	Measles CPE 53.4
CCNc1nc(NCC)n2c(SCC(=O)N3CC4(C)CC3CC(C)(C)C4)nnc2n1 (configuration not stated)	none
Cc1ccc(C(=O)NCCSc2ccccc2)cc1S(=O)(=O)Nc1ccccc1	none (no result: Phagocyt inh)
COc1ccc(C2=NOC3(CC(=O)N(c4ccc(C)cc4)C3=O)C2)c(OC)c1 (configuration not stated)	none
COc1ccc2c(c1)c(C(=O)CN1CCN(C(=O)c3ccco3)CC1)c(C)n2C	none
O=C(OC(C(=O)NCC1CCCO1)c1ccccc1F)c1ccco1 (configuration not stated)	none
COc1ccccc1NC(=S)N(Cc1ccco1)Cc1cc2cc(C)ccc2[nH]c1=O	none
O=C(CSc1nnc(NC(=O)c2ccccc2Cl)s1)Nc1ccc2c(c1)oc1ccccc12	none
O=C(COC(=O)c1cccc(Br)c1)NCCc1ccc(F)cc1	none
